EphB4 antag – EphB4-ephrin-B2 interaction antagonists, primary screen, biochemical, TNYL-RAW peptide probe, fluorescence polarization; inhibition, % at 7 µM; Ephrin type-B receptor 4 (Homo sapiens), P54760; 0.15% of 97,000 active; EphB4 LBD / TNYL-RAW-Alexa532 peptide;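 active = inhibition above the screen-wide mean inhibition plus 3 SD, cut at about 15% in these data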
PostGolgi yeast – phenotypic screen on post-Golgi transport, primary screen; inhibition, % at 10 µM; 0.9% of 98,000 active; post-Golgi transport phenotypic cell assay;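 note: yeast cells grown in 1536-well plates; yeast grown about 18 h at 30C before absorbance read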
Candida biofilm – clotrimazole potentiators killing Candida biofilms, primary screen, with clotrimazole, Alamar Blue; C. albicans biofilm + clotrimazole; inhibition, % at 6 µM; 0.14% of 85,000 active;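 active = inhibition above 20%; inactive = inhibition below 20%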;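 note: preformed 24 hr biofilms exposed to compound for 48 hr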
PostGolgi ctrl – growth inhibition of yeast control strain, primary screen, counter-screen for post-Golgi transport modulator project; efflux-deficient yeast background strain, growth absorbance A615, 16 h; inhibition, % at 10 µM; 5% of 98,000 active; AID 738, 2007
A number is an active result; - = inactive; . = no result given. The list is not random: actives were taken first. Their share in the collection is about 5.2%. Cut-off read from the data, not from the text of the source, unless noted: active = inhibition above about 30%; inactive = the rest.

SMILES	EphB4 antag	PostGolgi yeast	Candida biofilm	PostGolgi ctrl
CSc1nnc(-c2cccc(C)c2)n1N	-	-	-	-
CCOC(=O)C1=C(N)N2C(=O)C(C)SC2=C(C(=O)OCC)C1c1ccccc1 (stereo not drawn)	-	-	-	-
CC(C)(C)SCCNC(=O)CSCc1ccc([N+](=O)[O-])cc1	-	-	.	-
COC(=O)c1sccc1NC(=O)CN1CCN(c2ccc(F)cc2)CC1	.	-	-	32
CCNCCNc1ccc(Cl)cc1[N+](=O)[O-]	-	.	.	.
N#CC1=C(N)N(c2ccccc2)C(=O)C1	-	-	-	-
Cn1c(N2CCC(C(N)=O)CC2)nc2c1c(=O)n(Cc1ccc(Br)cc1)c(=O)n2C	-	.	-	.
CC1CCCCN1CCNC(=O)Cn1nc(-c2ccccc2)ccc1=O (stereo not drawn)	.	39	-	-
CCOc1ccccc1C1CC(=O)NC(SCC(=O)Nc2nccs2)=C1C#N (stereo not drawn)	-	-	.	-
O=C(N/N=C/c1cccc(OCc2ccccc2)c1)c1cccs1	-	-	-	36.7
COc1cccc(Nc2nc3ccccc3n3cnnc23)c1	-	-	-	33.3
CCOCCCNS(=O)(=O)c1ccc(NC(=O)N2c3ccccc3Sc3ccccc32)cc1	-	-	.	-
COc1ccc(CNC(=O)c2cnn3c(C(F)F)cc(C)nc23)cc1OC	.	-	-	-
O=C(OCn1ncc(Cl)c(Cl)c1=O)c1ccc(F)cc1	-	32.6	.	-
COc1ccc(CN2CC(C(=O)NCCCN3CCOCC3)CC2=O)cc1 (stereo not drawn)	-	-	.	35
Cc1ccc(Cl)cc1NC(=O)COC(=O)C1CCCC1	.	-	-	-
O=C(CSc1nc2ccccc2c(=O)n1C1CC1)NCc1ccccc1	-	-	-	36.5
CCC(C)C(=O)Nc1cc(C(=O)OC)cc(C(=O)OC)c1 (stereo not drawn)	-	-	-	-
CCCc1nnc(NC(=O)CNc2ccc(F)cc2)s1	16.0	-	-	-
O=C(c1ccco1)N1CCN(C(=O)c2cc(-c3ccccc3)nc3ccccc23)CC1	-	-	-	31.1
CC(C)Cn1c(=O)c(C(=O)Nc2ccccc2S(N)(=O)=O)c(O)c2ccccc21	.	-	.	30.1
S=c1[nH]nc(CSc2nc3ccccc3s2)n1Cc1ccccc1	-	-	-	33.6
CC1CC(C)CN(C(=O)c2cc(-c3ccccn3)nc3ccccc23)C1 (stereo not drawn)	-	-	-	-
C=CCc1cccc2cc(C(=O)N(CC)CC)c(=O)oc12	-	-	-	-
CCOC(=O)C(NC(=O)c1ccc(Cl)cc1Cl)(Nc1ccc(C)cc1)C(F)(F)F (stereo not drawn)	-	-	.	-
SMILES	EphB4 antag	PostGolgi yeast	Candida biofilm	PostGolgi ctrl
O=C(COC(=O)c1cc(S(=O)(=O)N2CCc3ccccc3C2)ccc1Cl)NCc1ccco1	-	-	-	-
CCOCC(O)CS(=O)(=O)c1ccccn1 (stereo not drawn)	-	-	-	35
COc1ccc(NC(=O)COn2nnc3ccc(Cl)cc32)cc1OC	-	-	-	-
CC(=O)c1ccc(NS(=O)(=O)c2cccc(C)c2)cc1	-	-	-	-
C=CCn1c(=O)c2ccccc2n2c(SCc3nnc(-c4ccccc4Br)o3)nnc12	.	-	-	-
O=C(CSc1oc(-c2ccco2)nc1S(=O)(=O)c1ccc(Cl)cc1)NCC1CCCO1 (stereo not drawn)	-	37	-	-
COc1ccc(OC)c(-c2cc(C(=O)N3CCN(c4ncccn4)CC3)c3ccccc3n2)c1	-	-	-	-
O=C(CN1CCN(c2ccc(Cl)cc2)CC1)Nc1cccc(F)c1	-	-	-	30
O=C(O)c1ccccc1C(=O)Nc1nccs1	-	-	.	30.2
CCCCNS(=O)(=O)c1ccc(NC(=O)c2c(-c3ccccc3Cl)noc2C)cc1	-	-	-	-
O=C(CSc1ccc2ccccc2n1)c1ccc2c(c1)OCO2	-	-	-	31.6
CCOC(=O)COc1ccc2c(c1)C(=O)CC(C)(c1cccnc1)O2 (stereo not drawn)	-	-	.	42.2
N#Cc1ccc(-c2ccc(OCC(O)Cn3nnc4ccccc43)cc2)cc1 (stereo not drawn)	-	-	-	35
O=C(O)C(C(=O)/C=C/c1ccco1)=C1SCCS1	-	-	.	-
COCCn1c(=NC(=O)CSCC(=O)NC2CCCCC2)sc2cc(OC)ccc21	-	-	-	47.7
CCOc1ccc(NC2c3ccccc3C(=O)N2Cc2ccc3c(c2)OCO3)cc1 (stereo not drawn)	-	-	-	31.1
COc1ccccc1CN(Cc1ccco1)S(=O)(=O)c1ccc(-n2cnnn2)c(OC)c1	-	-	-	36
Cc1cc(C)n2c(SCc3ccc(Cl)cc3Cl)nnc2n1	-	-	-	35.5
COC(=O)C1CC(O)CN1C(=O)c1ccco1 (stereo not drawn)	-	-	.	34.3
C=CCn1c(Cc2cccs2)nnc1SC/C=C/c1ccccc1	-	-	-	-
CCNc1nc2c(c(=O)n(Cc3ccccc3)c(=O)n2C)n1Cc1ccccc1	-	-	.	30.4
Clc1ccc(-c2nnc3n2CCCCC3)cc1	-	-	-	-
O=C(CSc1ncnc2sc3c(c12)CCCC3)N1CCC(c2noc3ccc(F)cc23)CC1	-	-	-	-
C/C(=N\OC(=O)NC(C)C)c1sc(-c2ccc(Cl)cc2)nc1C	-	-	.	36
COc1ccc(S(=O)(=O)N2CC3C4C=CC(C4)C3C2)cc1 (stereo not drawn)	-	-	-	46.8
SMILES	EphB4 antag	PostGolgi yeast	Candida biofilm	PostGolgi ctrl
CC1CCCCC1NC(=O)COC(=O)c1ccccc1NC(=O)c1ccco1 (stereo not drawn)	-	-	.	-
CCOc1ccc(OCC)c(NC(=O)CN2CCN(c3cc(C)ccc3C)CC2)c1	-	-	-	-
CCc1ccc(NC(=O)CC2C(=O)Nc3c2c(=O)n(C)c(=O)n3C)cc1 (stereo not drawn)	-	-	-	-
Cn1c(C(=O)N2CCN(C(=O)c3ccco3)CC2)cc2c(=O)n(C)c3ccccc3c21	-	-	-	34.5
COC(=O)c1sccc1NC(=O)c1ccc(OC)cc1	-	-	-	31.1
CC(C)(C)c1cc(NCCCn2ccnc2)n2ncc(-c3ccc(Cl)cc3)c2n1	-	57.6	-	93.5
CSc1nc2c(c(C(F)(F)F)n1)CC(C)CC2 (stereo not drawn)	-	-	-	-
Fc1ccc(C2=Nn3c(Cc4ccccc4F)nnc3SC2)cc1	-	-	-	-
O=C(NCCc1ccccc1)C(=O)NCC1CCCO1 (stereo not drawn)	-	-	-	-
Cc1cc(=O)oc2ccc(OCC(=O)N(Cc3ccc(F)cc3)Cc3ccco3)cc12	-	-	-	44
CN(C(=O)c1ccc2c(c1)C(=O)N(CCC1=CCCCC1)C2=O)C1CCCCC1	-	-	.	34.1
CCOC(=O)c1ccc(NC2c3ccccc3C(=O)N2c2ccccn2)cc1 (stereo not drawn)	-	-	.	-
CCCCCC(=O)N/N=C/c1ccc([N+](=O)[O-])o1	-	-	.	-
COc1cc(-c2nn3c(COc4ccccc4)nnc3s2)cc(OC)c1OC	.	-	-	-
